Measured values from PubChem BioAssay (Tox21).
Records with an inconclusive call do not appear. Calls of active or inactive are those of the source. Calls come from the whole dose curve.

Experiments:
[1] = biological target: Acetylcholinesterase (Homo sapiens) (UniProt P22303); assay: Acetylcholinesterase (AChE) small molecule antagonists: colormetric cell-based qHTS assay (AID 1347395); note: nearly all actives have a fitted effect of over 30% in size
Method in brief: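 Colorimetric read-out: DTNB detects thiocholine released when cellular AChE in SH-SY5Y cells hydrolyses acetylthiocholine. Cells attached overnight, received compound for 30 min at 37 C, then substrate mix for 90 min at 37 C.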

[2] = biological target: Acetylcholinesterase (Homo sapiens) (UniProt P22303); assay: Acetylcholinesterase (AChE) small molecule antagonists: enzyme-based qHTS assay (AID 1347397); details: Potency: AChE enzyme activity inhibition; outcome: AChE enzyme activity inhibition; note: nearly all actives have a fitted effect of over 55% in size
Method in brief: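 Absorbance-based detection of thiocholine with DTNB served as the read-out. Recombinant human AChE was exposed to compound for 30 min at RT before a 10 min RT incubation with acetylthiocholine.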

[3] = biological target: Acetylcholinesterase (Homo sapiens) (UniProt P22303); assay: Acetylcholinesterase (AChE) small molecule antagonists: fluorescence cell-based qHTS assay (AID 1347398); details: Potency: AChE activity; outcome: AChE activity; note: nearly all actives have a fitted effect of over 50% in size
Method in brief: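 Fluorimetric cell-based assay: intact SH-SY5Y cells, 30 min compound preincubation at 37 C, acetylthiocholine substrate with thiol probe Thiolite Green, 40 min RT development, fluorescence 490/520 nm.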

[4] = biological target: Acetylcholinesterase (Homo sapiens) (UniProt P22303); assay: Acetylcholinesterase (AChE) small molecule antagonists: enzyme-based qHTS assay with human liver microsomes (AID 1347399); details: Potency: qHTS inhibition; outcome: qHTS inhibition; note: nearly all actives have a fitted effect of over 60% in size
Method in brief: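 Recombinant human AChE (50 mU/mL in the enzyme mix) and human liver microsomes (0.25 mg/mL final) were preincubated with compound and NADPH (0.25 mg/mL final) for 30 min at 37 C. Acetylthiocholine/DTNB was then added; thiocholine was read colorimetrically after 10 min at room temperature.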

Measured: Potency

Sequence of Acetylcholinesterase (Homo sapiens) (P22303 whole entry, looked up): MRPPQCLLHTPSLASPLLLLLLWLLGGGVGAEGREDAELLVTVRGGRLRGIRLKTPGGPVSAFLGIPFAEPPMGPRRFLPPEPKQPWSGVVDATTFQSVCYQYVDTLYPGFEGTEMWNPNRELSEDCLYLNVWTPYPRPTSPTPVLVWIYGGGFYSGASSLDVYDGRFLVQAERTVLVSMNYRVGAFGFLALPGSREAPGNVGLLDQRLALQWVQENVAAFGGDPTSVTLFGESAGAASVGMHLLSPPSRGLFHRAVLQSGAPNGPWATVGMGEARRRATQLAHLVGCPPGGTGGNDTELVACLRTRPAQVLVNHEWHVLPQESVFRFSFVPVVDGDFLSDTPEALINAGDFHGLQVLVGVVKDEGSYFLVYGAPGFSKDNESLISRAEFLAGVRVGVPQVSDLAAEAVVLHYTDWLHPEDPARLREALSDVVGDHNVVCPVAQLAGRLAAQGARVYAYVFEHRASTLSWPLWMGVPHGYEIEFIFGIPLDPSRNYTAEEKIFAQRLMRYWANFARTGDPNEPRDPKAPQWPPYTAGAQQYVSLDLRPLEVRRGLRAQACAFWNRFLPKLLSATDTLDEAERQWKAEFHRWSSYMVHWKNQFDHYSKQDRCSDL

COCC(C)OC(C)=O (stereo not given)
inactive: all assays above

CC1COC(=O)O1 (stereo not given)
inactive: all assays above

COc1ccc(NC(=O)CC(C)=O)cc1
inactive: all assays above

CCNc1nc(N)nc(Cl)n1
inactive: all assays above

O=C1c2ccccc2C(=O)C1c1ccccc1
inactive: all assays above

c1c[nH]cn1
inactive: all assays above

CC(=O)N(CC(O)CN(C(C)=O)c1c(I)c(C(=O)NCC(O)CO)c(I)c(C(=O)NCC(O)CO)c1I)c1c(I)c(C(=O)NCC(O)CO)c(I)c(C(=O)NCC(O)CO)c1I (stereo not given)
inactive: all assays above

O=C=NCCCCCCN=C=O
inactive: all assays above

CN(C)CCCN
inactive: all assays above

C=CC(=O)OCC(C)OCC(C)OCC(C)OC(=O)C=C (stereo not given)
inactive: all assays above

Cn1cccc1
inactive: all assays above

C/C=C(/C(=C/C)c1ccc(O)cc1)c1ccc(O)cc1
inactive: all assays above

O=C(O)C1CCC(C(=O)O)CC1 (stereo not given)
inactive: all assays above

CC(C)OC(=O)CCC(=O)OC(C)C
inactive: all assays above

O=S(=O)(O)c1ccc2nc(-c3ccccc3)[nH]c2c1
inactive: all assays above

CCCCCC/C(C=O)=C\c1ccccc1
inactive: all assays above

O=c1c(-c2ccc(O)cc2)coc2cc(O)ccc12
inactive: all assays above

CC(C)c1cc2c(cc1S(=O)(=O)O)[C@@]1(C)CCC[C@@](C)(C(=O)O)[C@@H]1CC2
inactive: all assays above

CN(N=O)C(=O)N[C@@H]1[C@@H](O)[C@H](O)[C@@H](CO)O[C@@H]1O
inactive: all assays above

O=C(Nc1ccc([N+](=O)[O-])cc1Cl)c1cc(Cl)ccc1O
inactive: all assays above

O=S(=O)(Oc1ccc(Cl)cc1Cl)c1ccccc1
inactive: all assays above

Nc1nc2c(ncn2COCCO)c(=O)[nH]1
inactive: all assays above

CC(C)CC(C)O (stereo not given)
inactive: all assays above

OC/C(Br)=C(\Br)CO
inactive: all assays above

CCCCCCCCCCCCCCCCO
inactive: all assays above

CCC(C)CO (stereo not given)
inactive: all assays above

Cc1cc(C)nc(NS(=O)(=O)c2ccc(N)cc2)n1
inactive: all assays above

c1ccc(COCc2ccccc2)cc1
inactive: all assays above

O=C(O)c1cc(=O)c2c(OCC(O)COc3cccc4oc(C(=O)O)cc(=O)c34)cccc2o1
inactive: all assays above

CCc1cc(Cc2cc(CC)cc(C(C)(C)C)c2O)c(O)c(C(C)(C)C)c1
inactive: all assays above

CN1CCCN(C(c2ccccc2)c2ccc(Cl)cc2)CC1 (stereo not given)
inactive: all assays above

Cc1occc1SSc1ccoc1C
inactive: all assays above

NC(=O)Nc1nc2ccccc2[nH]1
inactive: all assays above

O=Nc1ccc(NO)cc1
inactive: all assays above

O=C(O)c1ccccc1[N+](=O)[O-]
inactive: all assays above

Cc1cc(C)c(/C=C2\C(=O)Nc3ccccc32)[nH]1
inactive: all assays above

CC12CCC(C1)C(C)(C)C2O (stereo not given)
inactive: all assays above

O=C(CCCl)NCc1ccccc1
inactive: all assays above

C=Cc1ccccn1
inactive: all assays above

CCO[Si](CCCNC(N)=O)(OCC)OCC
inactive: all assays above

Cc1cc(CCC(=O)OCCOCCOCCOC(=O)CCc2cc(C)c(O)c(C(C)(C)C)c2)cc(C(C)(C)C)c1O
inactive: all assays above

CCOC(=O)C(O)c1ccccc1 (stereo not given)
inactive: all assays above

Cc1c(C)c2c(c(C)c1O)CC[C@@](C)(CCC[C@H](C)CCC[C@H](C)CCCC(C)C)O2
inactive: all assays above

O=C(O)CCc1nc2ccccc2[nH]1
inactive: all assays above

C=C(C)C1CCC(C)CC1O (stereo not given)
inactive: all assays above

CC(C)(CO)[C@@H](O)C(=O)NCCC(=O)O
inactive: all assays above

CCC(C)(C)C1CCC(OC)CC1 (stereo not given)
inactive: all assays above

O=C(Oc1ccccc1C(=O)O)c1ccccc1O
inactive: all assays above

NC(=O)N(O)[C@@H]1C=C[C@H](Oc2cccc(Oc3ccc(F)cc3)c2)C1
inactive: all assays above

Cc1ccc(NC=O)c(C)c1
inactive: all assays above

CC(=O)Nc1c(I)cc(I)c(C(=O)O)c1I
inactive: all assays above

Cc1cccc(C)c1NC(=O)CC12CCCN1CCC2
inactive: all assays above

COCCOCCOCCOCCOCCO
inactive: all assays above

CC(C)(C)C1=CC(=O)C(C(C)(C)C)=CC1=O
inactive: all assays above

CSc1cnccn1
inactive: all assays above

C=CC(=O)OCCOCCOCCOCCOC(=O)C=C
inactive: all assays above

Cc1c(N)cccc1C(F)(F)F
inactive: all assays above

c1ccc2ncccc2c1
inactive: all assays above

Nc1ccc(C(=O)Nc2ccccc2N)cc1
inactive: all assays above

CCCCC(=O)N(C)C
inactive: all assays above
